TbPYK inhibitor: blocks Trypanosoma brucei pyruvate kinase. Q57TT1. TbPYK enzyme, Kinase-Glo Plus ATP luminescence, 45 min. Potency, µM (titrated, usually from 76.8 µM), hits mostly inhibitors. actives 0.12% (n = 410,000). AID 624173; also: nearly all actives have a fitted effect of over 50% in size
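TbPYK + substrate in 50 mM TEA pH 7.2, 100 mM KCl, 10 mM MgCl2, 0.05% BSA, 0.01% Tween-20; cpd pinned; ADP 130 uM final; 45 min RT; Kinase-Glo Plus 10 min; luminescence endpoint.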
LmPK inhibitor: inhibitors of Leishmania mexicana pyruvate kinase; actives 0.37% (n = 290,000); purified LmPK, Kinase-Glo ATP luminescence, 1 h; Potency, µM (doses to about 57.5 µM), most hits filed as inhibitors
Target sequence (Q27686 whole entry, looked up): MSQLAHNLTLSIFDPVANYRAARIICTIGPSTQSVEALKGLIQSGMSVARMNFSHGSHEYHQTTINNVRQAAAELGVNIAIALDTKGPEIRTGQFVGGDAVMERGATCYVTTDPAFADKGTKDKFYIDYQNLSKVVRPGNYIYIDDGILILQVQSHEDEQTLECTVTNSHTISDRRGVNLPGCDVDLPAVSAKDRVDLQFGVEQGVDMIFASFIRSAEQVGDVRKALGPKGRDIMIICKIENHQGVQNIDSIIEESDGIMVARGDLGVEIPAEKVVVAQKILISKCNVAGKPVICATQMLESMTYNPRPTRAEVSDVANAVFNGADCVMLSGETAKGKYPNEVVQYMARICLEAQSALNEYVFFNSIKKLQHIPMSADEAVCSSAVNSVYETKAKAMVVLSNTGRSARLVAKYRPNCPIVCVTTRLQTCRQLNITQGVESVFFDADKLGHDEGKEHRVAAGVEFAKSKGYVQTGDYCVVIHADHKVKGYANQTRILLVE
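Pyruvate kinase activity monitored as ATP production (luciferase luminescence). Conditions: 0.1 nM enzyme, 0.5 mM PEP, 0.1 mM ADP, 1 h, RT; normalized against uninhibited and no-enzyme wells.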
Sm TGR inh: S. mansoni TGR enzyme inhibition | purified TGR, DTNB reduction, TNB absorbance 405 nm | Potency, µM (highest dose often 114 µM), usual class: inhibitors | actives 3% (n = 360,000) | AID 485364; also: nearly all actives have a fitted effect of over 60% in size
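Kinetic colorimetric format: TGR-catalysed, NADPH-driven DTNB reduction monitored via TNB absorbance. Enzyme dispensed at 20 nM; compound exposure 15 min at room temperature before reaction start.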
RE007 growth inh: less growth of the S. pombe RE007 Vpr strain. S. pombe RE007 Vpr strain, BacTiter-Glo ATP luminescence, 24 h. Potency, µM (series often up to 92.2 µM), actives largely listed as inhibitors. actives 0.21% (n = 360,000). AID 651644; active = well fitted falling curve with a large enough effect; inconclusive = small, poorly fitted or top-dose-only effect; inactive = no such curve, though single readings can be large or run the other way; also: nearly all actives have a fitted effect of over 50% in size
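Fission yeast RE007 carrying one integrated HIV-1 vpr copy, seeded at OD 0.01 in PMG+AL medium with 23 nL pinned compound. Grown 24 h at 30 degrees; viability read by BacTiter-Glo luminescence after 5 min.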
Numbers stand for hits; . = inactive; ? = inconclusive; / = no result shown; [ ] = another dose, or the depositor's remark. The list is not random: actives were taken first. Their share in the collection is about 3%. Unless noted, calls follow the shape of the dose curve; as a rule, active = well fitted curve in the direction sought with a large enough effect; inconclusive = small, poorly fitted or top-dose-only effect, or another doubt; inactive = no such curve, though single readings can be large; an effect the other way counts as inactive or inconclusive.

SMILES	TbPYK inhibitor	LmPK inhibitor	Sm TGR inh	RE007 growth inh
O=C1c2oc3ccccc3c(=O)c2C(c2cccc(O)c2)N1CCCN1CCOCC1 (stereo not drawn)	.	.	40µM	.
O=C(NCc1ccc2c(c1)OCO2)c1nc(S(=O)(=O)Cc2ccccc2F)ncc1Cl	.	.	25µM	.
C[C@H]1C[C@@H]2[C@H]([C@@H](O)C[C@@]3(C)[C@H]2CC[C@]3(O)C(=O)COC(=O)CCC(=O)O)[C@@]2(C)C=CC(=O)C=C12	.	/	/	/
Cc1nc(CCNC(=O)CC2C(=O)NCCN2Cc2ccc(F)cc2)sc1C (stereo not drawn)	.	.	20µM	.
COc1ccc(/C=C/C(=O)CC(O)(c2ccccc2)C(F)(F)F)cc1 (stereo not drawn)	.	.	.	.
Cn1nnnc1SCC(=O)NCC(=O)c1ccccc1	?	.	20µM	.
Cc1ccc(NC(=O)Cn2c(=O)n(Cc3ccco3)c(=O)c3sc4ccccc4c32)cc1C	.	/	.	/
COC(=O)c1ccccc1NC(=O)Cn1c(=O)n(CCCCC(=O)NCc2ccc3c(c2)OCO3)c(=O)c2ccccc21	.	/	.	/
CCN(CC)S(=O)(=O)c1ccc2c(c1)nc(CN(C)C(=O)Nc1ccc(C)c(Cl)c1)n2C	.	/	.	/
O=C1c2ccccc2C(=O)C1Cc1cccc2ccccc12	.	.	56µM	.
Cn1cnc([N+](=O)[O-])c1Sc1ncn[nH]1	.	.	2.8µM	/
C#C[C@]1(O)CC[C@@H]2[C@H]3CCC4=CC(=O)CC[C@H]4[C@H]3C(=C)C[C@@]21CC	.	/	/	/
CC1=CC(c2ccccc2)n2nc(N3C(=O)CCC3=O)nc2N1 (stereo not drawn)	.	.	.	.
CCN(CC)/C(Sc1ccccc1)=C(\C(Cl)=C(Cl)Cl)[N+](=O)[O-]	.	.	22µM	.
O=C(COC(=O)c1ccc(S(=O)(=O)N2CCCCC2)cc1)NCc1ccco1	.	.	?	.
Cc1ccc(C2=Nc3ccccc3N=C(C(Cl)Cl)C2)cc1	.	?	35µM	.
COCCN1C(=S)N[C@@H](c2ccccc2)C(C(=O)OC)=C1C	/	.	32µM	/
O=C(NCc1ccc2c(c1)OCO2)c1ccccc1Cl	.	/	/	.
CC(Sc1nnc(Cc2cccs2)n1C1CCCCC1)C(=O)NCc1ccco1 (stereo not drawn)	.	.	50µM	.
CCCN1C(=O)/C(=C/c2ccco2)SC1=Nc1ccc(OC)cc1	.	.	50µM	.
CCOC(=O)c1sc(N/N=C/c2ccccc2)nc1C	?	.	.	.
O=C(Nc1ccccc1)c1ccc(-c2ccc([N+](=O)[O-])cc2)o1	.	.	3.5µM	.
Cc1oc(-c2ccc(Cl)cc2)nc1CS(=O)CC(=O)NCCCN1CCN(Cc2ccccc2)CC1 (stereo not drawn)	.	.	.	.
O=C(Nc1ccc(Oc2ccccc2)nc1)C1CCCCN1Cc1cccc(O)c1 (stereo not drawn)	.	.	.	.
CCN1C(=O)C(Cc2nc3ccccc3c(=O)n2-c2cccc(C)c2)c2ccccc21 (stereo not drawn)	.	/	.	/
SMILES	TbPYK inhibitor	LmPK inhibitor	Sm TGR inh	RE007 growth inh
O=Cc1ccc(N2Cc3ccccc3C2)cc1	.	.	?	.
CN(C)CCCn1c(=O)n(Cc2ccco2)c(=O)c2c3c(sc21)CCCCC3	?	.	35µM	.
COc1ccc(N(Cc2ccccc2)C(=O)c2nc(S(C)(=O)=O)ncc2Cl)cc1	.	/	5.6µM	/
COC(=O)c1ccc(CN2C(=O)c3ccccc3C2=O)o1	.	.	.	.
CCN1/C(=C2/SC(=S)N(C)C2=O)C=Cc2cc(C)ccc21	.	/	/	.
Cc1cc(O)c(C(c2ccccc2)N2CCN(c3ccc(F)cc3)CC2)c(=O)n1Cc1ccco1 (stereo not drawn)	.	/	3.55µM	/
C#CCOCCOCCOCCNc1nc(N2CCN(C(=O)[C@H](Cc3ccc(O)cc3)n3cc(CCO)nn3)CC2)nc(N2CCN(C(=O)[C@H](Cc3ccc(O)cc3)n3cc(CCO)nn3)CC2)n1	/	.	40µM	/
COCCCNC(=O)CSc1nc(-c2cccc(F)c2)[nH]c1-c1ccccc1	.	/	.	/
COc1cc(NS(=O)(=O)c2cc3c(cc2C)N(C)CCO3)cc(OC)c1OC	.	/	.	/
O=c1c(Cl)c(Cl)cnn1Cc1nnc(-c2ccc(Cl)cc2)o1	.	.[11.5 µM]	4.5µM	.
Cc1nnc(C(C)C)n1C1C[C@H]2CC[C@@H](C1)N2CC[C@H](NC(=O)C1CCC(F)(F)CC1)c1ccccc1 (stereo partly drawn)	.	/	/	/
O=C1CC(SCc2nc3ccccc3[nH]2)C(=O)N1c1cccc(Cl)c1 (stereo not drawn)	.	.	?	28µM
Cc1ccc2[nH]c(=O)c(CN(Cc3ccccc3)C(=S)NCCCN(C)C)cc2c1	.	15.8µM	.	.
O=C(N/N=C/C=C\c1ccco1)c1cccnc1	.	.	25.1µM	.
CN(C)S(=O)(=O)c1cccc(NC(=O)COC(=O)c2ccc([N+](=O)[O-])o2)c1	.	.	31.6µM	.
S=c1[nH]cc(-c2ccccc2)n1-c1ccccc1	?	3.2µM	.	.
CC(C)c1nc(N2CCN(C(=O)c3ccccc3)CC2)c(C#N)c2c1COC(C)(C)C2	.	.	.	.
COc1ccc(-n2cc(C(=O)NCCc3cc(OC)ccc3OC)c3ccccc3c2=O)cc1	.	/	.	/
COc1ccccc1-c1ccc(/C=C2\C=CC(=O)O2)o1	.	.	14µM	.
CCn1c(-c2ccco2)n[nH]c1=S	?	.	.	.
O=C(NCCc1cn2ccccc2n1)c1cc(COc2c(F)cccc2F)on1	.	.	40µM	.

Source: PubChem
